Vaccinia mCherry: inhibitors of vaccinia virus infection (mCherry reporter signal). Vaccinia virus mCherry reporter infection, fluorescence. Potency, µM (doses to about 36.5 µM), for inactives: at the highest dose activity change, negative = inhibition, hits mostly inhibitors. hit rate 0.63% among 310,000; calls by dose curve; tested in A549 cells; further: potency means the concentration at half of the fitted maximal effect; nearly all actives have a fitted effect of over 35% in size
Marburg entry inh: Marburg virus entry inhibition; Potency, µM (top dose mostly 37.8 µM), without a hit: at the top dose activity change, negative = inhibition, actives largely listed as inhibitors; hit rate 1.8% among 300,000; Marburg virus pseudotyped entry inhibition, cell reporter; calls by dose curve; tested in HEK293 cells; further: potency means the concentration at half of the fitted maximal effect
VACV Venus inh: inhibitors of vaccinia virus (Venus reporter) | Vaccinia virus Venus reporter expression, fluorescence | Potency, µM (top dose mostly 36.5 µM), for the others: top-dose activity change, negative = inhibition, actives largely listed as inhibitors | hit rate 0.46% among 330,000 | AID 720580; calls by dose curve; tested in A549 cells; further: potency means the concentration at half of the fitted maximal effect; nearly all actives have a fitted effect of over 30% in size
HCV inh: blocks hepatitis C virus; Huh7.5.1 HCVcc-Cre infection, luciferase reporter, 44 h; Potency, µM (titrated, usually from 41.8 µM), inactives show top-dose activity change, negative = inhibition, actives largely listed as inhibitors; hit rate 3.4% among 340,000; AID 651820; active means well fitted inhibition curve with a large enough effect; inconclusive means small, poorly fitted or top-dose-only effect, or another doubt; inactive means no such curve, though single readings can be large or run the other way; further: potency means the concentration at half of the fitted maximal effect
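After 44 h co-culture of compound, cells and HCVcc-Cre (~0.5 moi), substrate is added for 15 min at room temperature and luciferase measured over 15 sec. Cells were seeded at 1,000/well and pre-cultured 4 h.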
HCMV antiviral: inhibitors of human cytomegalovirus; HFF cells, HCMV-luciferase reporter, 72 h; active compounds read low; activity change, negative = inhibition, % at 57.5 µM; hit rate 4.5% among 410,000; AID 1259415; in the data active means activity change below about -60%; inconclusive means no clear call, values can overlap the other calls; inactive means above about -39%
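Two-dose cell screen: HFF monolayers treated with compounds and infected with luciferase-expressing HCMV at 1 PFU/cell, 72 h at 37C, then lysed for luciferase measurement.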
LASV entry inh: inhibitors of Lassa virus binding or cell entry; Lassa virus pseudotype entry inhibition, cell reporter; Potency, µM (highest dose often 37.9 µM), for the others: top-dose activity change, negative = inhibition, usual class: inhibitors; hit rate 1.2% among 300,000; AID 540256; calls by dose curve; tested in HEK293 cells; further: potency means the concentration at half of the fitted maximal effect; nearly all actives have a fitted effect of over 50% in size
Starred values were filed as active, the others as inactive; i = inactive; u = inconclusive; x = no result shown; + = active, no number; [ ] = remark or other dose. A selection: hits, their analogues and other compounds. The true share with any hit is near 7.8%. On the % scale 0 is the no-effect control and ±100 the full control effect.

SMILES	Vaccinia mCherry	Marburg entry inh	VACV Venus inh	HCV inh	HCMV antiviral	LASV entry inh
O=C(CN1C(=O)NC(Cc2c[nH]c3ccccc23)C1=O)Nc1cccc(S(=O)(=O)N2CCCC2)c1 (centres undefined)	-29%	-22%	3%	u	53	-8%
O=C(COC(=O)c1ccc[nH]c1=O)Nc1ccc(S(=O)(=O)N2CCCC2)cc1	x	x	x	1%	u	x
CCc1ccc2c(c1)C1(C(=O)N2)N2CCCC2C(C(=O)c2ccc3ccccc3c2)C12C(=O)Nc1ccccc12 (centres undefined)	28µM*	u	13µM*	u	u	u
Cn1nc(-c2ccc(Cl)cc2)c2cc(C(=O)NCCCN3CCCC3)sc21	-28%	x	u	13µM*	x	x
CCCCNC(=O)c1ccc(NC(=O)C2CCCO2)cc1 (centres undefined)	x	14%	x	0%	-90*	3%
Cc1cccc(NC(=O)c2ccccc2C(=O)O)c1	x	3%	x	1%	0	12%
Cc1cc2cc(C)c3nnc(SCC(=O)NCc4ccco4)n3c2cc1C	-24%	u	-22%	-30%	-79*	-13%
CC(C)(C)OC(=O)N1CCC[C@@H]1C(O)(c1ccccc1)c1ccccc1	x	-13%[14.2 µM]	x	x	x	x
NC(Cc1ccc(C(F)(F)F)cc1)c1csc(NC(=O)NCCc2ccccc2)n1 (centres undefined)	u	x	11µM*	x	-101*	x
Cc1c(Cl)cccc1NS(=O)(=O)c1ccccc1	-4%	3%	-16%	5%	-10	21%
CC(Cl)=CCn1c(NCCc2ccccc2)nc2c1c(=O)n(C)c(=O)n2C	3%	x	-26%	x	-87*	x
Cc1cc(C)n(-c2cccc(C(=O)NCC3Cc4cc(Cl)cc(-c5cnccn5)c4O3)c2)n1 (centres undefined)	-19%	x	-5%	x	x	x
Cc1c(NS(=O)(=O)c2ccccc2)cc(C(C)C)c(O)c1S(=O)(=O)c1ccc(Cl)cc1	2%	11µM*	-8%	x	-37	-19%[46.1 µM]
CC1=CC(=O)c2ccccc2C1=O	-13%	26%	-11%	-6%	u	4%
O=C(NCc1cccc(Cl)c1)NCc1noc2ccccc12	-4%	x	-3%	x	3	1%[46.1 µM]
CCOC(=O)Oc1c(OC)cc(C(=O)O[C@@H]2C[C@@H]3CN4CCc5c([nH]c6cc(OC)ccc56)[C@H]4C[C@@H]3[C@H](C(=O)OC)[C@H]2OC)cc1OC	u	x	u	5.6µM*	-68*	x
C[C@H]1[C@@H](NC(=O)Nc2ccc3c(c2)OCO3)CC[C@@]23CCCN2C(=O)CCC[C@@H]13	x	x	x	x	-92*	x
COc1ccc(-c2cc(-c3c(O)c(OC)c4occc4c3OC)[nH]n2)cc1	x	u	x	32µM*	113	-8%
CCc1cc2c(cc3c(=O)n(CC(=O)N4CCN(c5cccc(C)c5C)CC4)nc(CC)n32)s1	-14%	u	-8%	x	-3	x
O=S(=O)(c1cccs1)N1CCN(c2ccnc3cc(Cl)ccc23)CC1	u	u	u	u	-60*	u
Cc1cccc(CNC(=O)Cn2nc(C)c3nn(-c4ccc(Cl)cc4)c(C)c3c2=O)c1	u	x	-23%	x	6	0%[46.1 µM]
CCn1nnnc1Sc1nc(C)nc2scc(-c3ccccc3)c12	-12%	x	-17%	x	x	x
Cc1ccc(S(=O)(=O)N2CCN(CCNC(=O)C(=O)Nc3ccc(F)cc3)CC2)cc1	-12%	u	-13%	11%	-67*	1%
CCCNC(=O)c1ccc2c(c1)N=C(CCC)c1ccccc1S2	u	u	u	x	-86*	-17%[46.1 µM]
Cc1ccc(NS(=O)(=O)c2ccc(C(=O)N3CCN(c4ncccn4)CC3)cc2)cc1	-14%	u	u	u	-77*	7.9µM*
SMILES	Vaccinia mCherry	Marburg entry inh	VACV Venus inh	HCV inh	HCMV antiviral	LASV entry inh
O=C(NC1CCCCCC1)c1ccc2c(c1)sc1nc(-c3ccccc3)cn12	-20%	x	-19%	x	x	8%[46.1 µM]
Cc1ccc(N2CCN(C(=O)c3cc(C(=O)c4ccccc4C)c[nH]3)CC2)c(C)c1	x	x	x	11µM*	35	x
Cc1cc2c3c([nH]c2cc1S(=O)(=O)N1CCC2(CC1)OCCO2)CCCC3=O	x	x	x	22µM*	u	x
CN(C)c1ccc(/C=C2/C(=O)Nc3ccccc32)cc1	x	2µM*	x	x	x	x
CCOc1cc(N2CCOCC2)c(OCC)cc1NC(=O)Cc1ccccc1OC	x	3%	-27%	-17%	-61*	-23%
Cc1cccc(-c2ocnc2C(=O)Nc2ccccc2NC(=O)c2ccccn2)c1	-28%	u	-4%	u	-98*	u
COc1ccc(CNC(=O)c2ccc3c(c2)CCN3S(=O)(=O)c2ccc(Cl)cc2)cc1	-17%	u	-14%	x	-30	-30%[46.1 µM]
Cn1c(NC(=O)c2cccc(Cn3cc(Cl)cn3)c2)nc2ccccc21	u	-7%	-22%	-21%	29	u
O=C1N=C(N2CCCCC2)S/C1=C\c1ccccc1F	-24%	u	-21%	-23%	14	-26%
COc1ccc(CNCCC(c2ccc(OC(C)C)cc2)c2ccccc2OC)cc1 (centres undefined)	x	x	x	u	-99*	x
CC1CCCC(C)N1/N=C/c1c[nH]c2ccc(Br)cc12 (centres undefined)	u	u	u	-13%	-78*	-9%
COc1cccc(/C=N/NC(=O)C(C)n2nc(C)c([N+](=O)[O-])c2C)c1O (centres undefined)	u	u	u	u	107	u
CCOc1ccc(Nc2nn(-c3ccc(OC(F)(F)F)cc3)nc2C(C)=O)cc1	-10%	10%[46.1 µM]	-5%	x	18	15%[46.1 µM]
COc1ccc2c(c1)c1c(c(=O)n(Cc3ccccc3)c(=O)n1Cc1cccc(Cl)c1)n2C	-19%	x	-10%	x	-18	u
Cc1ccc(OCC(=O)Nc2sc3c(c2C(N)=O)CCCC3)c(C(C)(C)C)c1	-7%	x	-24%	x	-21	3%[46.1 µM]
COc1ccc(-c2cc(-c3c(O)c(OC)c4occc4c3OC)[nH]n2)cc1OC	-6%	-19%	u	11µM*	20	-34%
O=C(NCc1cccc(Cl)c1)C1CCCN(c2nn3cc(-c4ccc(F)cc4)nc3s2)C1 (centres undefined)	-23%	x	-26%	x	+	-6%[46.1 µM]
Cc1ccc2nc3sc(C(=O)Nc4ccc(N5CCOCC5)cc4)c(N)c3cc2c1	x	x	x	-24%	x	x
OC(c1ccccc1)(C1CCCCC1)C(CN1CCOCC1)c1ccccc1 (centres undefined)	i	u	-19%	u	-39	-8%[46.1 µM]
CN(C)c1ccc(/C=[N+]2\C(=O)CC(=O)NC2=O)cc1	-9%	x	-9%	x	x	x
Cc1ccc(CCNC(=O)c2ccc(CNS(=O)(=O)c3ccc(F)cc3)cc2)cc1	-7%	x	-5%	x	-2	2%[46.1 µM]
CN(CC1CCCO1)S(=O)(=O)c1ccc(C(=O)Nc2nc(-c3ccccn3)cs2)cc1 (centres undefined)	u	u	u	4.5µM*	x	u
